In PubChem BioAssay:
For some assays here: Measured potencies and affinities stand elsewhere. Calls of active or inactive are those of the source. Unless noted, the limit is not given here; nearly all actives have IC50 up to about 0.91 µM.

The molecules below were run against Protein kinase 7 (PK7), Plasmodium falciparum 3D7 (PF3D7_0213400) (UniProt Q7YTF7) (assay: inhibition of Plasmodium PK7 catalytic activity – biochemical, TCAMS antimalarial set, Kinase-Glo luminescence (AID 1159587; call rule not given here)). Details: recombinant PfPK7, Kinase-Glo ATP depletion luminescence.
Protein kinase 7 (PK7), Plasmodium falciparum 3D7 (PF3D7_0213400), sequence (Q7YTF7 1-343): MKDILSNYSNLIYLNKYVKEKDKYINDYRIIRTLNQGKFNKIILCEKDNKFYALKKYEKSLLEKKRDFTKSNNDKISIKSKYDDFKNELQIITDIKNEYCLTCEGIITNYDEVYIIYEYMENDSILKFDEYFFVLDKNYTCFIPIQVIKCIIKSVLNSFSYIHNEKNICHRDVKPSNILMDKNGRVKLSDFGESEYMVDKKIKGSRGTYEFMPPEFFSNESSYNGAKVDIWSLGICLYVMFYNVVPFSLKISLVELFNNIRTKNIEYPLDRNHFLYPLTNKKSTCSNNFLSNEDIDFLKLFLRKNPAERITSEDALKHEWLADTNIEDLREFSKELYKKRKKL

outcome, inactive:
Cc1ccccc1Nc1cc(Nc2ccccc2C)c2ccccc2n1, CCC[C@@H]([C@@H](CC1CCCCC1)C(=O)N[C@H](C(=O)Nc1nccs1)C(C)(C)SC)N(O)C=O, CCNc1cc(C(=O)N[C@@H](Cc2ccccc2)[C@H](O)CNC(C)CC(C)C)c(F)c(N2CCCCS2(=O)=O)c1 (stereo not given in full), CC1SC(=S)NC1C(=O)O (stereo not given), O=C(Nc1ccc(-c2nc3ccccc3[nH]2)cc1)c1ccc(S(=O)(=O)N2CCc3ccccc32)cc1, C=CCc1c(C(=O)NCC23CC4CC(CC(C4)C2)C3)[nH]c2ccccc2c1=O, COc1ccc2nccc(NN=Cc3cccc(F)c3)c2c1, CN(C)CCC1CCCc2ccc(NC(=O)Nc3cccc(Cl)c3Cl)cc21 (stereo not given), O=C(Nc1ccc(Cl)c(C(F)(F)F)c1)NC1CCN(CCCCCNC(=O)[C@@H]2C[C@H]2c2ccc(Cl)c(Cl)c2)CC1, CO/C(=C\C=C\c1cc2cc(Cl)c(Cl)cc2[nH]1)C(=O)NC1CCN(CCNc2ccccc2)CC1, O=C(Nc1ccc(-c2cccc(-c3nc4ccccc4[nH]3)c2)cc1)Nc1ccc2c(c1)OCO2, CN1CCN(CC(=O)Nc2ccc(-c3ccc(-c4nc5ccc(C(F)(F)F)cc5[nH]4)cc3)cc2)CC1, O=C(c1cccs1)N1CCN(c2ccc([N+](=O)[O-])c(NC3CC3)c2)CC1, CC(C)(C)c1ccccc1SC1=C(O)CC2(CCNCC2)OC1=O, Cc1cc(C)c(C(=O)Nc2ccc3nc(C)cc(N)c3c2)c(C)c1, CC(=O)Nc1ccc(CN(Cc2cccc(OC(C)(C)C)c2)Cc2ccc3c(c2)OCCO3)cc1, CC1CCCN(S(=O)(=O)c2ccc(NC(=O)c3cc(-c4ccccc4O)n[nH]3)cc2)C1 (stereo not given), CC(=O)c1cccc(NC(=O)NC2CCN(c3ccnc(Nc4ccc(F)cc4)n3)C2)c1 (stereo not given), O=C(Nc1ccc(C(=O)OCC(c2ccccc2)c2ccccc2)cc1)N[C@@H](Cc1ccc(O)cc1)C(=O)NC1CCN(Cc2ccc(O)cc2)C1 (stereo not given in full), Nc1ccnc2ccc(OCCCCCCc3ccccc3)cc12, COc1ccc(-c2nonc2NC(=O)c2ccc(C(C)(C)C)cc2)cc1OC, O=C(O)c1ccc2c(c1)N(C(=O)CNCc1ccc(F)cc1)CC(=O)N2CCCc1ccccc1, O=C(c1ccc([N+](=O)[O-])o1)N1CCC(c2cn(Cc3cccc(F)c3)c3ccccc23)CC1, CCN=C1NC2=C(CC(C(C)(C)C)CC2)C2(CCC(C(C)(C)C)CC2)S1 (stereo not given), O=C(NCCCCN1CCC(c2ccc3c(c2OC(=O)c2ccc(NC(=O)c4ccc(Cl)cc4)cc2)CCCC3)CC1)c1ccc(NC(=O)c2ccc(Cl)cc2)cc1, COc1ccc(C=CC(=O)NC(=O)c2ccccc2OC(=O)c2ccccc2)cc1OC, Cc1cccc(NC(=O)N(Cc2cc3cc(C)cc(C)c3[nH]c2=O)C2CC2)c1, CCc1cn2c3c(cc(C(=O)N[C@@H](Cc4ccccc4)[C@H](O)CNCCOC)cc13)N(C)S(=O)(=O)CC2, CC(C)(C)c1ccc(CN2CCC(NC(=O)c3ccc(-c4cccc(Cl)c4)s3)CC2)cc1, Cc1cc(N[C@@H](CC(C)C)C(=O)NCc2cccs2)nc(NCCc2cccs2)n1, COC(=O)c1cccc(CNCc2cccc(-c3ccc(-c4nc5c(C)cccc5[nH]4)s3)c2)c1, Oc1ccc(-c2ccccc2)cc1CN1CCCCCC1, c1cc(CNC2Cc3ccccc3C2)cc(-c2cnc(N3CCNCC3)nc2)c1, COc1cc(Cc2cnc(N)nc2N)c2ccsc2c1OC, CC(C)Nc1nc(NCCc2cnc[nH]2)nc(NCc2ccc(Cl)c(Cl)c2)n1, COC(=O)C(Cc1ccccc1)C(CSCc1ccc(OC)cc1)C(=O)N[C@@H](C(=O)OC(C)(C)C)c1ccc(C(C)(C)C)cc1 (stereo not given in full), CC[C@H](NC(=O)c1c(CCCN2CCN(c3ccccc3)CC2)c(-c2ccccc2)nc2cc(O)ccc12)c1ccccc1, CC(=O)NC1=NC(C)(C)N(OCCCOc2ccc(Cl)c(Cl)c2)C(NC(C)=O)=N1, CC(CN1CCN(C)CC1)C(=O)Nc1ccc(-c2ccc(-c3nc4ccccc4[nH]3)s2)cc1 (stereo not given), CCN(c1cc(C)nc(Nc2ccc(Cl)cc2)n1)[C@H]1CCN(Cc2ccccc2)C1

What follows are molecules tested against Calcium-dependent protein kinase 4 (Plasmodium falciparum (isolate 3D7)) (UniProt Q8IBS5) (assay: PfCDPK4 kinase inhibitors, biochemical, TCAMS library (AID 1159588)). Details: recombinant PfCDPK4, Kinase-Glo ATP depletion luminescence.
Calcium-dependent protein kinase 4 (Plasmodium falciparum (isolate 3D7)), sequence (Q8IBS5 whole entry, looked up): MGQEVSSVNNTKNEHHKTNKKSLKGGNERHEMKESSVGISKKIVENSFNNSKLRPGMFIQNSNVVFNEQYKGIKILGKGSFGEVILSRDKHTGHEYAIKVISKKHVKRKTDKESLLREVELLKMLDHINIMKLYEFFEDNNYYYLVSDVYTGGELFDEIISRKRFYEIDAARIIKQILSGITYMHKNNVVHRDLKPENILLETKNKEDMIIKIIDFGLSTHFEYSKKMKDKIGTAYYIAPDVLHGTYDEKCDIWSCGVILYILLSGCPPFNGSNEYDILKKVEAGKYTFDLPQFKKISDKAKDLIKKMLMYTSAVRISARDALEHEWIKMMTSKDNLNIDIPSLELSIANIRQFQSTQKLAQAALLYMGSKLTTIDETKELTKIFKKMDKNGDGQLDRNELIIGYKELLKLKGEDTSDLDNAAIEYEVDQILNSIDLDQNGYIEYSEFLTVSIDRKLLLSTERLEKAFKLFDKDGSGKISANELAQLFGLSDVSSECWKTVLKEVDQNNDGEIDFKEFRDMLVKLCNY

outcome, inactive:
Cc1ccccc1Nc1cc(Nc2ccccc2C)c2ccccc2n1, CCC[C@@H]([C@@H](CC1CCCCC1)C(=O)N[C@H](C(=O)Nc1nccs1)C(C)(C)SC)N(O)C=O, CCNc1cc(C(=O)N[C@@H](Cc2ccccc2)[C@H](O)CNC(C)CC(C)C)c(F)c(N2CCCCS2(=O)=O)c1 (stereo not given in full), CC1SC(=S)NC1C(=O)O (stereo not given), O=C(Nc1ccc(-c2nc3ccccc3[nH]2)cc1)c1ccc(S(=O)(=O)N2CCc3ccccc32)cc1, C=CCc1c(C(=O)NCC23CC4CC(CC(C4)C2)C3)[nH]c2ccccc2c1=O, COc1ccc2nccc(NN=Cc3cccc(F)c3)c2c1, CN(C)CCC1CCCc2ccc(NC(=O)Nc3cccc(Cl)c3Cl)cc21 (stereo not given), O=C(Nc1ccc(Cl)c(C(F)(F)F)c1)NC1CCN(CCCCCNC(=O)[C@@H]2C[C@H]2c2ccc(Cl)c(Cl)c2)CC1, CO/C(=C\C=C\c1cc2cc(Cl)c(Cl)cc2[nH]1)C(=O)NC1CCN(CCNc2ccccc2)CC1, O=C(Nc1ccc(-c2cccc(-c3nc4ccccc4[nH]3)c2)cc1)Nc1ccc2c(c1)OCO2, CN1CCN(CC(=O)Nc2ccc(-c3ccc(-c4nc5ccc(C(F)(F)F)cc5[nH]4)cc3)cc2)CC1, O=C(c1cccs1)N1CCN(c2ccc([N+](=O)[O-])c(NC3CC3)c2)CC1, CC(C)(C)c1ccccc1SC1=C(O)CC2(CCNCC2)OC1=O, Cc1cc(C)c(C(=O)Nc2ccc3nc(C)cc(N)c3c2)c(C)c1, CC(=O)Nc1ccc(CN(Cc2cccc(OC(C)(C)C)c2)Cc2ccc3c(c2)OCCO3)cc1, CC1CCCN(S(=O)(=O)c2ccc(NC(=O)c3cc(-c4ccccc4O)n[nH]3)cc2)C1 (stereo not given), CC(=O)c1cccc(NC(=O)NC2CCN(c3ccnc(Nc4ccc(F)cc4)n3)C2)c1 (stereo not given), O=C(Nc1ccc(C(=O)OCC(c2ccccc2)c2ccccc2)cc1)N[C@@H](Cc1ccc(O)cc1)C(=O)NC1CCN(Cc2ccc(O)cc2)C1 (stereo not given in full), Nc1ccnc2ccc(OCCCCCCc3ccccc3)cc12, COc1ccc(-c2nonc2NC(=O)c2ccc(C(C)(C)C)cc2)cc1OC, O=C(O)c1ccc2c(c1)N(C(=O)CNCc1ccc(F)cc1)CC(=O)N2CCCc1ccccc1, O=C(c1ccc([N+](=O)[O-])o1)N1CCC(c2cn(Cc3cccc(F)c3)c3ccccc23)CC1, CCN=C1NC2=C(CC(C(C)(C)C)CC2)C2(CCC(C(C)(C)C)CC2)S1 (stereo not given), O=C(NCCCCN1CCC(c2ccc3c(c2OC(=O)c2ccc(NC(=O)c4ccc(Cl)cc4)cc2)CCCC3)CC1)c1ccc(NC(=O)c2ccc(Cl)cc2)cc1, COc1ccc(C=CC(=O)NC(=O)c2ccccc2OC(=O)c2ccccc2)cc1OC, Cc1cccc(NC(=O)N(Cc2cc3cc(C)cc(C)c3[nH]c2=O)C2CC2)c1, CCc1cn2c3c(cc(C(=O)N[C@@H](Cc4ccccc4)[C@H](O)CNCCOC)cc13)N(C)S(=O)(=O)CC2, CC(C)(C)c1ccc(CN2CCC(NC(=O)c3ccc(-c4cccc(Cl)c4)s3)CC2)cc1, Cc1cc(N[C@@H](CC(C)C)C(=O)NCc2cccs2)nc(NCCc2cccs2)n1, COC(=O)c1cccc(CNCc2cccc(-c3ccc(-c4nc5c(C)cccc5[nH]4)s3)c2)c1, Oc1ccc(-c2ccccc2)cc1CN1CCCCCC1, c1cc(CNC2Cc3ccccc3C2)cc(-c2cnc(N3CCNCC3)nc2)c1, COc1cc(Cc2cnc(N)nc2N)c2ccsc2c1OC, CC(C)Nc1nc(NCCc2cnc[nH]2)nc(NCc2ccc(Cl)c(Cl)c2)n1, COC(=O)C(Cc1ccccc1)C(CSCc1ccc(OC)cc1)C(=O)N[C@@H](C(=O)OC(C)(C)C)c1ccc(C(C)(C)C)cc1 (stereo not given in full), CC[C@H](NC(=O)c1c(CCCN2CCN(c3ccccc3)CC2)c(-c2ccccc2)nc2cc(O)ccc12)c1ccccc1, CC(=O)NC1=NC(C)(C)N(OCCCOc2ccc(Cl)c(Cl)c2)C(NC(C)=O)=N1, CC(CN1CCN(C)CC1)C(=O)Nc1ccc(-c2ccc(-c3nc4ccccc4[nH]3)s2)cc1 (stereo not given), CCN(c1cc(C)nc(Nc2ccc(Cl)cc2)n1)[C@H]1CCN(Cc2ccccc2)C1
